Assay results taken from the supplement of paper PMC11732987, “Enantioselective OTUD7B fragment discovery through chemoproteomics screening and high-throughput optimisation” (Communications Chemistry, 2025).

Key:
Assay in all cases: log2 ratio of Biotin-Ahx-Ub-VS probe labelling (fragment/DMSO); higher = less target engagement (more negative = stronger competition), active = hit call of the paper (q ≤ 0.05, log2 ratio ≤ -1)
Settings in all cases: compound concentration: 200 uM; treatment time: 3 h
USP19 = target: T1, USP19 (UniProt O94966)
T1 sequence (whole entry): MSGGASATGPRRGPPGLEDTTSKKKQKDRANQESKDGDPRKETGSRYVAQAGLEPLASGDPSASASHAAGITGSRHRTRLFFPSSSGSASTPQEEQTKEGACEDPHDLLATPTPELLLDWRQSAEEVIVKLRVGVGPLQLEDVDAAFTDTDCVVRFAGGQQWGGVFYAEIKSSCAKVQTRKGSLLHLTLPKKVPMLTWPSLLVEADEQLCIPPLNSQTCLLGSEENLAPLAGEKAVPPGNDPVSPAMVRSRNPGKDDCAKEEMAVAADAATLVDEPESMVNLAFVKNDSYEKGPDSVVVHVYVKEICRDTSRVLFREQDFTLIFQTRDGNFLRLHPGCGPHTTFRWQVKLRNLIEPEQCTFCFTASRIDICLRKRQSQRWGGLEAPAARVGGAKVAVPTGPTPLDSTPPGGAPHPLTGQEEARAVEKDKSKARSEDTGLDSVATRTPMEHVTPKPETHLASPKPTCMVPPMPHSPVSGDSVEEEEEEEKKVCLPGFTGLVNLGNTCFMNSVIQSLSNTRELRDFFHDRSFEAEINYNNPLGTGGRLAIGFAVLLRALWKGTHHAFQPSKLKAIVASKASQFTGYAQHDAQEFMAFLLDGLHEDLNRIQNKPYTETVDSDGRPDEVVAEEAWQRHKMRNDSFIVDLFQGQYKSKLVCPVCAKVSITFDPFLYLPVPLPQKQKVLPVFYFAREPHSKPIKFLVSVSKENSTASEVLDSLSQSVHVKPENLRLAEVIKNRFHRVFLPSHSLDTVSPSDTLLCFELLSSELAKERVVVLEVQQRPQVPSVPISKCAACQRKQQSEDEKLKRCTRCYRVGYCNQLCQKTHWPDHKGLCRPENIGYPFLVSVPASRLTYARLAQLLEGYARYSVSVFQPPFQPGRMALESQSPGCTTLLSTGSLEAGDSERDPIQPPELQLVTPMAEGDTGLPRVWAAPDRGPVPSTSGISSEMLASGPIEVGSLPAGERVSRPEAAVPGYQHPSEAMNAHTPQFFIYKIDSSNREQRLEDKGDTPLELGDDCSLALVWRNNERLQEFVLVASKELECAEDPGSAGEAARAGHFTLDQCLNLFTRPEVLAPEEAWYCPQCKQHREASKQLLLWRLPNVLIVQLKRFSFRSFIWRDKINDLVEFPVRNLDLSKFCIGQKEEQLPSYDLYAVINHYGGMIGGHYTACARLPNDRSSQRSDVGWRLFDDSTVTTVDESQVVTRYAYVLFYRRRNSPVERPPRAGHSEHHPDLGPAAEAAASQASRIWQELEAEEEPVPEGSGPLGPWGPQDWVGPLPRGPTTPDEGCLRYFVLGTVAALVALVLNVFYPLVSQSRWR
In short: (§1)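 Average log2 ratios of fragment over vehicle were obtained by unpaired t-test from global-median-normalised Spectronaut label-free quantities. Proteins with ≥2 unique peptides were included. HEK293T lysate (495 µg per sample) was treated in triplicate with fragment at 200 µM or vehicle for 3 h, then with Biotin-Ahx-Ub-VS at 0.5 µM final for 1 h, and labelled DUBs were NeutrAvidin-enriched and run by diaPASEF LC-MS/MS.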

USP24 = USP24 (UniProt Q9UPU5)
USP24, sequence (Q9UPU5 whole entry): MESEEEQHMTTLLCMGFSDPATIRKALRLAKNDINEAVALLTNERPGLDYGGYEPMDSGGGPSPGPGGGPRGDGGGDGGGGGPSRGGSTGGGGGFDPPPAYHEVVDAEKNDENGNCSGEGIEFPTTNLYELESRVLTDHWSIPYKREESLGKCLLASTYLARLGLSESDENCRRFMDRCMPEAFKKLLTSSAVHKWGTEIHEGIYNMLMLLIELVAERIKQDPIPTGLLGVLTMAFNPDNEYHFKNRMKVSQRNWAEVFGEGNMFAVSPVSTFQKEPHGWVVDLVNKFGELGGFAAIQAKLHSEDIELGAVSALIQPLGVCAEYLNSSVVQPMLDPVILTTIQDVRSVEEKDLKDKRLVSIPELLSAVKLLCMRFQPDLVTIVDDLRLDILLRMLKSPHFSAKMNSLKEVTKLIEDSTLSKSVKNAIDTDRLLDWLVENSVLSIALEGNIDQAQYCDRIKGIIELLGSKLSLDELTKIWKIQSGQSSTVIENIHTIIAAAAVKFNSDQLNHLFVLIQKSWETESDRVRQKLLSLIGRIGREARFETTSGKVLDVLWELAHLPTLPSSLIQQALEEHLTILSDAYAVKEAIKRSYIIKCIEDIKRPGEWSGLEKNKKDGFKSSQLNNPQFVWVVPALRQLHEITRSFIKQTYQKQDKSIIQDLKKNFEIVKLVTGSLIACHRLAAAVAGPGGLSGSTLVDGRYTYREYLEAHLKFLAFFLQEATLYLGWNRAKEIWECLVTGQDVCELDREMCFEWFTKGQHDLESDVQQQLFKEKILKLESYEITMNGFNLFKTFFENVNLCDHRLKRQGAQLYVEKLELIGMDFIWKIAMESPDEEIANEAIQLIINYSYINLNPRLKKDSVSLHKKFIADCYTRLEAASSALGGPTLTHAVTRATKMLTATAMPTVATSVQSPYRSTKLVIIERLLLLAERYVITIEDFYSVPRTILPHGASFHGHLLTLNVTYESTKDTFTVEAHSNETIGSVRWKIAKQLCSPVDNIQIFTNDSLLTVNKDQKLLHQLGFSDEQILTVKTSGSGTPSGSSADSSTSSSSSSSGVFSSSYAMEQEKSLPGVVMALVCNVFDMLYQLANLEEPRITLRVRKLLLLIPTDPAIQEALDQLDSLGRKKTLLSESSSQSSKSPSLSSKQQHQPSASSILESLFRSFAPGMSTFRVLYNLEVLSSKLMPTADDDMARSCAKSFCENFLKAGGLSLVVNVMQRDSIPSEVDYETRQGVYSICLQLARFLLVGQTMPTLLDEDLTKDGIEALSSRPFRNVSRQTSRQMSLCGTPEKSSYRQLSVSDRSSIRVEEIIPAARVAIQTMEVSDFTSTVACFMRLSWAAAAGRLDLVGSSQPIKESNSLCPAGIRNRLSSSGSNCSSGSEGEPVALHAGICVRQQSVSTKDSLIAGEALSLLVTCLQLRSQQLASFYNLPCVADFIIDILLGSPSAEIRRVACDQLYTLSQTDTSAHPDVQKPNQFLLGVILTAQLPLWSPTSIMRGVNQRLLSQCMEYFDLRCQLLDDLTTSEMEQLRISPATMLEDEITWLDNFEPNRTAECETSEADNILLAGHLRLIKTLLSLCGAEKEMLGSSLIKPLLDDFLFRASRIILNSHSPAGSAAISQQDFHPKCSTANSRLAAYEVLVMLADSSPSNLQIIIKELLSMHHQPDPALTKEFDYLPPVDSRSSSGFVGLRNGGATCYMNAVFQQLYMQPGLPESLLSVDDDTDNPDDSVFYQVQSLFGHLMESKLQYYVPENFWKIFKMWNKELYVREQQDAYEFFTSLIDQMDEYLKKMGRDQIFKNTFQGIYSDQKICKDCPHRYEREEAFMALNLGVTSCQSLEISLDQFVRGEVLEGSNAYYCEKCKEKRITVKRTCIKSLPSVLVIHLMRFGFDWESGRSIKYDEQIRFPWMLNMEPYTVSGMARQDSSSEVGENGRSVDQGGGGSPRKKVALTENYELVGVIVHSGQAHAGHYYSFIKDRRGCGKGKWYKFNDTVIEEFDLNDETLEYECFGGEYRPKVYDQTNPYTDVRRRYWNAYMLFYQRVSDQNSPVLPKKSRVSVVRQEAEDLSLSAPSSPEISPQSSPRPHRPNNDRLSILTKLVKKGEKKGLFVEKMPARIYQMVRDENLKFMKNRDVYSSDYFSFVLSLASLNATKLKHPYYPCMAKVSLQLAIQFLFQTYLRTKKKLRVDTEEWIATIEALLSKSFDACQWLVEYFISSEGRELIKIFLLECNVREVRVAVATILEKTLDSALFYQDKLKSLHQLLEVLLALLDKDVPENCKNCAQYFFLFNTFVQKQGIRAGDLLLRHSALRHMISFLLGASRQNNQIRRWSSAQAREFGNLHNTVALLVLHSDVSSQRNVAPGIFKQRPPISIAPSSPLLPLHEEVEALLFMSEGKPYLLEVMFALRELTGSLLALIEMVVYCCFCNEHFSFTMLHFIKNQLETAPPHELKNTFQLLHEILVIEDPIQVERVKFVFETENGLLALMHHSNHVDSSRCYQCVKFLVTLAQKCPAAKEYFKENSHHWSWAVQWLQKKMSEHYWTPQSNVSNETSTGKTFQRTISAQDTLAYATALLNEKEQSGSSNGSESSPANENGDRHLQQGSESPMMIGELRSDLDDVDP
In short: as §1

USP25 = target: T2, USP25 (UniProt Q9UHP3)
T2 sequence (whole entry): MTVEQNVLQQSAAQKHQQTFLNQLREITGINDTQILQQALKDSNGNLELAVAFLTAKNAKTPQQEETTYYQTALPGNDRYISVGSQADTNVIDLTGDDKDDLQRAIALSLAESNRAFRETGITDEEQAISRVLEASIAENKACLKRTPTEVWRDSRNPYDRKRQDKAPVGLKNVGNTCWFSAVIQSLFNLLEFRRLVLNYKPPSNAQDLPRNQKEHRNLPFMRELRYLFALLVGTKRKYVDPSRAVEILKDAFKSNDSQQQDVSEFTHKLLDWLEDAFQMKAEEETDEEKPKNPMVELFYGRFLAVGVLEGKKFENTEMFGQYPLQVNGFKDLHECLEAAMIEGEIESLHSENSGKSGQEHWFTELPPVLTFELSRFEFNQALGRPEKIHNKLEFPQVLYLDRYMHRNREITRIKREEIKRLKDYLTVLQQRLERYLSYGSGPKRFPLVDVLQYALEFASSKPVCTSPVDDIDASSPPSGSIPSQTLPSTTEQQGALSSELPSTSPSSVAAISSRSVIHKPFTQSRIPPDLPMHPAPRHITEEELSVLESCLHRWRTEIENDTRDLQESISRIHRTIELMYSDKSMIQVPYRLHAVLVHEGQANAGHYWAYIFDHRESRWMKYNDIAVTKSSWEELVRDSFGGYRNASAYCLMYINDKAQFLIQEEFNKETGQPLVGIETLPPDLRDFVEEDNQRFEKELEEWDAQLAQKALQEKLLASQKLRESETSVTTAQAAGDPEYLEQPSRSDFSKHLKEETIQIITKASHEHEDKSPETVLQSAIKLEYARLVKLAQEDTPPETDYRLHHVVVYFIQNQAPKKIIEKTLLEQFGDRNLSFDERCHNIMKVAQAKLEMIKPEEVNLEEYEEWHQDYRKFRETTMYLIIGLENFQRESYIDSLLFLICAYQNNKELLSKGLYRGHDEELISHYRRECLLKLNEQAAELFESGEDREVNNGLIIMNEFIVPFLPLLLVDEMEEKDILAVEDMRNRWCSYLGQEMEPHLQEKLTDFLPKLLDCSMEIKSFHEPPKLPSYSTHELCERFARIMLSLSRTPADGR
In short: as §1

USP28 = target: T3, USP28 (UniProt Q96RU2)
T3 sequence (whole entry): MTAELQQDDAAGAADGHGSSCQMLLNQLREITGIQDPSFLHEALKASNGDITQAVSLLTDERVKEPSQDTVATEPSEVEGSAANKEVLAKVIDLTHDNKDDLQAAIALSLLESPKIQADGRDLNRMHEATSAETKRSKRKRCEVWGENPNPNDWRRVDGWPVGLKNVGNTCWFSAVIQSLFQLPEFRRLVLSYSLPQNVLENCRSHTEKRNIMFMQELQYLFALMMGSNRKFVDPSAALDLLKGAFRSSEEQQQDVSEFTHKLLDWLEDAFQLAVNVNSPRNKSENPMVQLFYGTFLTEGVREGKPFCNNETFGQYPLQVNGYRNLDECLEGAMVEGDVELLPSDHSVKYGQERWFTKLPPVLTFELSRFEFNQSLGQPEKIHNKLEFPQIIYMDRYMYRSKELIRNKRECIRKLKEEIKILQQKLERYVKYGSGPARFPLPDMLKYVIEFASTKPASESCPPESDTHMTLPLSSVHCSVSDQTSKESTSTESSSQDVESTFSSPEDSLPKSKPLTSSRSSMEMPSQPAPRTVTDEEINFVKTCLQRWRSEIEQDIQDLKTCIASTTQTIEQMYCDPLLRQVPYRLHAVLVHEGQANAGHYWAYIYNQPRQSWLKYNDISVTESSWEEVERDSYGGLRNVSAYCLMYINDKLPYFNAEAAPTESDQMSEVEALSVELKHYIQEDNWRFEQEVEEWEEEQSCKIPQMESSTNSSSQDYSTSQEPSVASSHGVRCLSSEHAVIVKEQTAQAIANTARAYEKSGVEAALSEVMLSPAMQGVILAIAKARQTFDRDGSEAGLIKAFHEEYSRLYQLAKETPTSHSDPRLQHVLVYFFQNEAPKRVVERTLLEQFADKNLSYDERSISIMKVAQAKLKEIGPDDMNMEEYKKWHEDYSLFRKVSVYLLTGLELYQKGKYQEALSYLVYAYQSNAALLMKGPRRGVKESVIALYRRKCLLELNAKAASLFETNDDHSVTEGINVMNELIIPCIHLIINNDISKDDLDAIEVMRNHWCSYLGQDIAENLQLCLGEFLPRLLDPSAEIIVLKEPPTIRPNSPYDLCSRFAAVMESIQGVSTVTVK
In short: as §1

Measured: log2 ratio of Biotin-Ahx-Ub-VS probe labelling

Cc1cc(CC(C)NC(=O)CCl)n[nH]1 (centres undefined)
inactive: USP19 -0.257 | USP24 -0.17 | USP25 -0.198 | USP28 -0.332
